Unmarked numbers belong to inactive results. Results filed as inconclusive are left out. Where a call stands in place of a potency, no number is given. The source made the active and inactive calls. Unless noted, the call rests on the fitted dose curve.
Key:
[1] = Nuclear factor erythroid 2-related factor 2/antioxidant responsive element (Nrf2/ARE) small molecule agonists: qHTS cell viability counter screen in human keratinocytes (AID 1919968; active means well fitted curve in the direction sought with a large enough effect in the repeat runs; an effect the other way counts as inactive or inconclusive; further: nearly all actives have a fitted effect of over 55% in size; further: potency means the concentration at half of the fitted maximal effect)
How it was run: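 Viability counter-screen: KeratinoSens reporter cells, DMSO-delivered compounds, 23 h at 37 C, CellTiter-Fluor fluorescence.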

[2] = Nuclear factor erythroid 2-related factor 2/antioxidant responsive element (Nrf2/ARE) small molecule agonists: luciferase reporter gene qHTS assay in human keratinocytes (AID 1919969); further: nearly all actives have a fitted effect of over 35% in size; further: potency means the concentration at half of the fitted maximal effect
[3] = biological target: Gonadotropin-releasing hormone receptor (Homo sapiens) (UniProt P30968); assay: Human gonadotropin-releasing hormone receptor (GnRHR) small molecule agonists, calcium flux assay in GnRHR-HEK293 cells (AID 1920063); further: nearly all actives have a fitted effect of over 35% in size; further: potency means the concentration at half of the fitted maximal effect
How it was run: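 Tox21-format agonist screen using human GnRHR-expressing HEK293 cells and a fluorescent calcium dye; kinetic 3-min fluorescence reading after compound addition, 15-point concentration series run in triplicate.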

[4] = biological target: KiSS-1 receptor (Homo sapiens) (UniProt Q969F8); assay: Human kisspeptin (KISS1R) small molecule agonists, calcium flux assay in KISS1R-HEK293 cells (AID 1920064; active means well fitted curve in the direction sought with a large enough effect in the repeat runs; an effect the other way counts as inactive or inconclusive)
How it was run: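 Intracellular calcium mobilization in KISS1R-HEK293 cells was recorded by fluorescence (Ex/Em 480/540) for 3 min following compound addition to cells pre-loaded 1 h with calcium dye.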

[5] = p53 small molecule agonists, cell-based qHTS assay with rat liver microsomes (AID 1963578)
How it was run: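 Read-out is beta-lactamase reporter fluorescence (LiveBLAzer, 2 h, room temperature, dark) in p53RE-bla cells treated 16 h at 37 C with compound, rat liver microsomes and NADPH, both 0.5 mg/mL final.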

[6] = p53 small molecule agonists, cell-based qHTS assay with human liver microsomes: qHTS cell viability counter screen (AID 1963579); further: nearly all actives have a fitted effect of over 45% in size; further: potency means the concentration at half of the fitted maximal effect
How it was run: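 Cells carrying the p53 response-element beta-lactamase reporter are treated for 16 h at 37 C with test compounds in the presence of human liver microsomes and NADPH (both 0.5 mg/mL final); ATP-based CellTiter-Glo luminescence then reports viability.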

[7] = p53 small molecule agonists, cell-based qHTS assay with rat liver microsomes: qHTS cell viability counter screen (AID 1963580); further: nearly all actives have a fitted effect of over 45% in size
How it was run: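 Intracellular ATP, by CellTiter-Glo luminescence, defines viability. HCT-116 p53RE-bla cells, 4,000 per well, were compound-treated in the presence of rat liver microsomes and NADPH for 16 h at 37 C.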

[8] = p53 small molecule agonists, cell-based qHTS assay: qHTS cell viability counter screen (AID 1963581); further: nearly all actives have a fitted effect of over 45% in size
How it was run: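 Compounds are pinned onto HCT-116 p53RE-bla cells and left 16 h at 37 C. Following the reporter FRET read, ATP is quantified by CellTiter-Glo luminescence after 30 min at room temperature.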

[9] = p53 small molecule agonists, cell-based qHTS assay (AID 1963582; active means well fitted activation curve with a large enough effect in the signal ratio in the repeat runs, not every such curve was filed as active; the % refers to the signal ratio)
How it was run: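 Agonist activity was scored from beta-lactamase FRET fluorescence in p53RE-bla cells treated 16 h at 37 C with compounds in DMSO, substrate incubation being 2 h at room temperature.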

[10] = biological target: 5-hydroxytryptamine receptor 2A (Homo sapiens) (UniProt P28223); assay: 5-hydroxytryptamine receptor 2A (HTR2A) small molecule antagonists, cell-based qHTS assay (AID 1963586); further: nearly all actives have a fitted effect of over 45% in size
How it was run: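 Antagonist-mode intracellular calcium assay: DOI (4 nM) added after 5 min compound pre-incubation at room temperature to dye-loaded HTR2A-CHO cells. Fluorescence followed for 3 min, sampled every second.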

[11] = biological target: 5-hydroxytryptamine receptor 2A (Homo sapiens) (UniProt P28223); assay: 5-hydroxytryptamine receptor 2A (HTR2A) small molecule agonists, cell-based qHTS assay (AID 1963587); further: nearly all actives have a fitted effect of over 30% in size
How it was run: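 Kinetic calcium-flux fluorescence (2 min, 1 sec intervals) after compound addition in agonist mode. HTR2A-CHO cells were cultured 18 h, then dye-loaded 1 h at 37 C.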

[12] = biological target: Muscarinic acetylcholine receptor M1 (Homo sapiens) (UniProt P11229); assay: Cholinergic receptor muscarinic 1 (CHRM1) small molecule antagonists, cell-based qHTS assay (AID 1963588); further: nearly all actives have a fitted effect of over 40% in size
How it was run: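 CHRM1-CHO calcium-flux assay, antagonist mode. Cells were seeded 18 h, dye-loaded 1 h at 37 C and given compound for 5 min at RT, then acetylcholine was added at 50nM. FDSS fluorescence was read 3 min; 15 concentrations, three runs.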

[13] = biological target: Muscarinic acetylcholine receptor M1 (Homo sapiens) (UniProt P11229); assay: Cholinergic receptor muscarinic 1 (CHRM1) small molecule agonists, cell-based qHTS assay (AID 1963589); further: nearly all actives have a fitted effect of over 35% in size
How it was run: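 Stable CHRM1-CHO cells (human receptor) were incubated 18 h, dye-loaded for 1 h at 37 C and exposed to test compounds for agonist activity, with calcium-dependent fluorescence followed kinetically.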

[14] = cAMP Responsive Elements (CRE) small molecule agonists, cell-based qHTS assay (AID 1963590)
How it was run: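 FRET-based beta-lactamase readout (LiveBLAzer B/G, 2 h RT) quantified CRE activation in HEK 293T CRE-bla cells after 3 h treatment with DMSO-dissolved compounds.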

[15] = cAMP Responsive Elements (CRE) small molecule antagonists, cell-based qHTS assay (AID 1963591; active means well fitted inhibition curve with a large enough effect in the signal ratio in the repeat runs, not every such curve was filed as active; the % refers to the signal ratio)
How it was run: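 qHTS in CRE-bla HEK 293T cells: compound in DMSO, then 0.25 uM NKH477 (final), 3 h at 37 °C/5% CO2; beta-lactamase FRET read-out after 2 h substrate incubation.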

[16] = biological target: Beta-2 adrenergic receptor (Homo sapiens) (UniProt P07550); assay: Adrenergic beta2 receptor (ADRB2) small molecule antagonists, cell-based qHTS assay (AID 1963592); further: series mostly up to about 92 µM; nearly all actives have a fitted effect of over 50% in size
How it was run: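 Cells (CHO, stable ADRB2 overexpression) incubated 18-20hr at 37C; compounds added from DMSO; agonist mix (1nM isoproterenol, 100uM IBMX, 25uM Ro-20-1724) added; 0.5hr RT; d2-cAMP and anti-cAMP-cryptate added; 1hr RT; 665/615 nm read.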

[17] = biological target: Beta-2 adrenergic receptor (Homo sapiens) (UniProt P07550); assay: Adrenergic beta2 receptor (ADRB2) small molecule agonists, cell-based qHTS assay (AID 1963593);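 further: CHO cells stably overexpressing human ADRB2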
How it was run: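 CHO cells stably over-expressing ADRB2 were plated overnight at 37C, then dosed with compounds plus a stimulation mix containing 100uM IBMX and 25uM Ro-20-1724 for 0.5hr at room temperature. cAMP was measured by HTRF competition, 1hr.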

[18] = biological target: D(2) dopamine receptor (Homo sapiens) (UniProt P14416); assay: Dopamine D2 receptor (DRD2) small molecule agonists, cell-based qHTS assay (AID 1963594); further: nearly all actives have a fitted effect of over 35% in size
How it was run: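 cAMP accumulation in DRD2-HEK293 cells measured by HTRF after 1 h detection; compounds added 10 min before NKH477 (200nM […]) forskolin-analogue stimulation, 30 min at room temperature, with Ro20-1724 present at 0.1 mM final.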

[19] = biological target: D(2) dopamine receptor (Homo sapiens) (UniProt P14416); assay: Dopamine D2 receptor (DRD2) small molecule antagonists, cell-based qHTS assay (AID 1963595; active means well fitted inhibition curve with a large enough effect in the signal ratio in the repeat runs, with a control signal flat; the % refers to the signal ratio)
How it was run: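 DRD2-HEK293; 0.1 mM Ro20-1724; cpd 10 min RT; NKH477 200 nM + quinpirole 12 nM, 30 min RT; HTRF cAMP (cAMP-d2/anti-cAMP cryptate), 665/620 nm ratio after 1 h.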

Sequence of Gonadotropin-releasing hormone receptor (Homo sapiens) (P30968 whole entry, looked up): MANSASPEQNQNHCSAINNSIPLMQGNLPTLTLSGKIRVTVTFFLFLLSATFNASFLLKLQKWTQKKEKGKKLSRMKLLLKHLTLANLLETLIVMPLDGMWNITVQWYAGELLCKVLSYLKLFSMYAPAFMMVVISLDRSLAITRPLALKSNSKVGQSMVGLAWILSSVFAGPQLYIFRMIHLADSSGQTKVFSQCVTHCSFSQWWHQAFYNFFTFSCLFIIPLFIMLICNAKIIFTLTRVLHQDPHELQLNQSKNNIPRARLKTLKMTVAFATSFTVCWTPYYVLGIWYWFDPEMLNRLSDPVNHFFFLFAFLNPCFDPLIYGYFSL
Sequence of 5-hydroxytryptamine receptor 2A (Homo sapiens) (P28223 whole entry, looked up): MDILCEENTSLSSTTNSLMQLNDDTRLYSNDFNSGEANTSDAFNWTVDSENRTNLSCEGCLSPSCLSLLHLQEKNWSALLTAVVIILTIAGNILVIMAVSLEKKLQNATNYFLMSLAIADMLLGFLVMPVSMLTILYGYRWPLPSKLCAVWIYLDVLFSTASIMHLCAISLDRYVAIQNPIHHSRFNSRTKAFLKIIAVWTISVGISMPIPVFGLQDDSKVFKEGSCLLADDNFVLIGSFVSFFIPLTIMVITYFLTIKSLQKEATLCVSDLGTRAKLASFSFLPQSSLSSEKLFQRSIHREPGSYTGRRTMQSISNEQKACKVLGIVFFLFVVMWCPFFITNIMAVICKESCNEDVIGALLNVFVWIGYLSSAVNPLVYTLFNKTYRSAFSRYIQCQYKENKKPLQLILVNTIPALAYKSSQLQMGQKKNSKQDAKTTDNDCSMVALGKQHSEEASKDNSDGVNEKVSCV
Sequence of Beta-2 adrenergic receptor (Homo sapiens) (P07550 whole entry, looked up): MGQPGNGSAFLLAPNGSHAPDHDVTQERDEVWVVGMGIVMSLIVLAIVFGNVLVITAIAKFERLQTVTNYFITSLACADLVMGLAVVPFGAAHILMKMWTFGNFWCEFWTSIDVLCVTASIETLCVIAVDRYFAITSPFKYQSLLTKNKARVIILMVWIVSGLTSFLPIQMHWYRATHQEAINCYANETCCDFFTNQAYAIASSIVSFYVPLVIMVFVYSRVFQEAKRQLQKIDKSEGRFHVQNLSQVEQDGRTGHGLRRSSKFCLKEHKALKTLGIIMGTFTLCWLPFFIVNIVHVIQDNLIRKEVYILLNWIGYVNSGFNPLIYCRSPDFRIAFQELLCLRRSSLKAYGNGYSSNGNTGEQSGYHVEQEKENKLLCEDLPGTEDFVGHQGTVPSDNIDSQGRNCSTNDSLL
Sequence of D(2) dopamine receptor (Homo sapiens) (P14416 whole entry, looked up): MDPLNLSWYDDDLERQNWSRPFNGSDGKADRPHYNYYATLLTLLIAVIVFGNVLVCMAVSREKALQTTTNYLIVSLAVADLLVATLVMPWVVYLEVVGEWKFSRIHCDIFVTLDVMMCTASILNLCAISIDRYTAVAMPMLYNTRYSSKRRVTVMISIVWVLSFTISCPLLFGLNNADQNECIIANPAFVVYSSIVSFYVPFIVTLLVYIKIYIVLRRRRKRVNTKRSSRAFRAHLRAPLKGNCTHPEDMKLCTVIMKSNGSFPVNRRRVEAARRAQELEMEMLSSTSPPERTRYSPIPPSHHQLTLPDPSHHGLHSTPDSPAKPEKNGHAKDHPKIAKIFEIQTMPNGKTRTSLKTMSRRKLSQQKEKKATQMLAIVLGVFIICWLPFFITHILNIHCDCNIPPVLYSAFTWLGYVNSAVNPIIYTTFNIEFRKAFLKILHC
Sequence of KiSS-1 receptor (Homo sapiens) (Q969F8 whole entry, looked up): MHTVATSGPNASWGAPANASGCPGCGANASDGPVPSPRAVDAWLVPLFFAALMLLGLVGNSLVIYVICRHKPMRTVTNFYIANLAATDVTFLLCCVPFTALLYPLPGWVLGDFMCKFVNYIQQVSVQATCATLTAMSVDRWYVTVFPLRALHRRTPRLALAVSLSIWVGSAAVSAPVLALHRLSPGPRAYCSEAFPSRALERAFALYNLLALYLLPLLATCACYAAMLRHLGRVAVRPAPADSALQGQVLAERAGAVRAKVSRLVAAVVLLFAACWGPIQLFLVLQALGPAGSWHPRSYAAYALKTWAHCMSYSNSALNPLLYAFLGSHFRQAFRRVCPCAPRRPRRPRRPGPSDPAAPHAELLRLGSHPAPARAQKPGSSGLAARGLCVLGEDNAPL
Sequence of Muscarinic acetylcholine receptor M1 (Homo sapiens) (P11229 whole entry, looked up): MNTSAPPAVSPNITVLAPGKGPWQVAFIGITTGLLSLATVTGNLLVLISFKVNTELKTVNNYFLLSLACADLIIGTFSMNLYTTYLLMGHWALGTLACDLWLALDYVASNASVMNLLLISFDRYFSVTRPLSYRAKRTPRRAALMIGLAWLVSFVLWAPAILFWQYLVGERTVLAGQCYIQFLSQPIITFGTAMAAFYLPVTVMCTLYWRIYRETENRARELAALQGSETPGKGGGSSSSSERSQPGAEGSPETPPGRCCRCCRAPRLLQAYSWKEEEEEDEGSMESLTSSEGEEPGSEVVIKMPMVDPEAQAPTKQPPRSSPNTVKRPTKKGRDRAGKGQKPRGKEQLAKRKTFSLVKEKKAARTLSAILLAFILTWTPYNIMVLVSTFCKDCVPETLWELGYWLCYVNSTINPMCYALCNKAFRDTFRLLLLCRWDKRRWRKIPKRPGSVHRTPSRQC

Row | Compound | Potency [1] | Potency [2] | Potency [3] | Potency [4] | Potency [5] | Potency [6] | Potency [7] | Potency [8] | Potency [9] | Potency [10] | Potency [11] | Potency [12] | Potency [13] | Potency [14] | Potency [15] | Potency [16] | Potency [17] | Potency [18] | Potency [19]
1 | Nc1c(I)cc(I)c(C(=O)N(CCC(=O)O)c2ccccc2)c1I | inactive | inactive | inactive | inactive | inactive | inactive | inactive | inactive | inactive | inactive | inactive | inactive | inactive | inactive | inactive | inactive | inactive | inactive | 
2 | Fc1ccccc1 | inactive | inactive | inactive | inactive |  | inactive | inactive |  |  |  |  | inactive | inactive | inactive | inactive | inactive | inactive | inactive | inactive
3 | NCCCCCCNCCCCCCN | inactive | inactive | inactive | inactive |  | inactive | inactive | inactive |  | inactive | inactive |  | inactive | inactive | inactive | inactive |  | inactive | inactive
4 | Cc1ccc(N)cc1O | inactive | 24.3 µM (active) | inactive | inactive |  | 40.8 µM (active) | inactive |  |  |  | inactive |  | inactive |  |  |  |  |  | 
5 | Nc1nc(F)nc2c1ncn2[C@@H]1O[C@H](CO)[C@@H](O)[C@@H]1O | inactive | inactive | inactive | inactive | inactive | inactive | inactive | inactive |  |  |  |  |  | inactive | inactive | inactive | inactive | inactive | inactive
6 | CC1=Nc2ccc3ccccc3c2C1(C)C | inactive | 68.6 µM (active) | 38.9 µM (active) | inactive | inactive | inactive | inactive | inactive |  |  | inactive | inactive |  |  |  |  |  | inactive | inactive
7 | CCCCCCCCCCCC(=O)OCC | inactive | inactive | inactive | inactive | inactive | inactive | inactive | inactive |  | inactive | inactive | inactive | inactive | inactive | inactive |  | inactive | inactive | inactive
8 | O=Cc1cc(O)ccc1Br | inactive | 49.2 µM (active) | inactive | inactive |  |  | inactive | inactive |  | inactive |  | inactive | inactive | inactive | inactive | inactive | inactive | inactive | inactive
9 | CCCCCCC(C)Nc1ccc(Nc2ccccc2)cc1 (stereo unspecified) | 48.6 µM (active) | inactive | inactive | inactive |  | 40.8 µM (active) | inactive | inactive |  | inactive | inactive | inactive | inactive |  |  | inactive |  | inactive | 

From PubChem BioAssay (Tox21)
